The values that follow come from PubChem BioAssay (EPA / NIEHS).

Test [1] is described as follows: CEETOX_H295R_ESTRONE: CeeTox H295R High-throughput Steroidogenesis Assay for Estrone (AID 2283441).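 Further: estrone secreted into medium measured by LC-MS/MS after dansyl derivatization.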 Conditions: actives raise or lower the signal. The procedure, abridged: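 H295R cells prestimulated 48 h with 10 uM forskolin, then exposed 48 h to chemicals in 0.1% DMSO final; estrone in medium extracted with MTBE, dansyl-derivatized, quantified by HPLC-MS/MS; bidirectional fitting versus DMSO, viability by MTT.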

Test [2] in a line: CEETOX_H295R_PROG: CeeTox H295R High-throughput Steroidogenesis Assay for Progesterone (PROG) (AID 2283442).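 Further: human H295R adrenal cells primed with 10 µM forskolin before dosing.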 Particulars: actives raise or lower the signal. The procedure, abridged: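 Progesterone secreted by human H295R cells was measured by LC-MS/MS following 48 h chemical exposure at 0.1% DMSO, preceded by 48 h forskolin (10 uM) stimulation. Same-well MTT viability; cytotoxic concentrations diluted 10- or 100-fold and retested.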

Test [3] can be described thus: CEETOX_H295R_TESTO: CeeTox H295R High-throughput Steroidogenesis Assay for Testosterone (TESTO) (AID 2283457). Conditions: actives raise or lower the signal. The gist of the method: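 Testosterone secreted into the medium over 48 h by H295R cells (maximum passage 10) was quantified by LC-MS/MS after MTBE extraction. Fitted in both directions against DMSO, with concentrations diluted until MTT viability was ≥70%.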

Read-out in test [4]: Tumor necrosis factor receptor superfamily member 6 (Homo sapiens) (UniProt P25445)
As to the kind of experiment: LTEA_HepaRG_FAS: Life Technologies and Expression Analysis (LTEA) Assay for Fas cell surface death receptor (FAS) using HepaRG (AID 2283447). Particulars: mRNA level, 48 h; actives raise or lower the signal. The procedure, abridged: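 Differentiated human HepaRG cells, pre-cultured 48 h, were exposed in duplicate for 48 h to 8-point half-log concentrations (top 100 uM, 0.5% DMSO) in serum-free induction medium; FAS mRNA measured by qRT-PCR, normalized to ACTB/GAPDH/POLR2A, bidirectional fit versus DMSO.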

Read-out in test [5]: Cyclin D2 (CCND2), CCND2 (gene 894)
In words: LTEA_HepaRG_CCND2: Life Technologies and Expression Analysis (LTEA) Assay for Cyclin D2 (CCND2) using HepaRG (AID 2283449).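 Further: CCND2 transcript measured by TaqMan qRT-PCR and normalised to three housekeeping genes.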 Particulars: mRNA level, 48 h; actives raise or lower the signal. The procedure, abridged: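 Differentiated human HepaRG cells were exposed for 48 h in serum-free induction medium to eight half-log concentrations topping at 100 uM (0.5% DMSO vehicle). CCND2 mRNA was quantified by TaqMan qRT-PCR, normalised to ACTB, GAPDH and POLR2A, and fitted bidirectionally against DMSO.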

Read-out in test [6]: Cyclin Dependent Kinase Inhibitor 1A (CDKN1A), CDKN1A (gene 1026)
In words: LTEA_HepaRG_CDKN1A: Life Technologies and Expression Analysis (LTEA) Assay for Cyclin Dependent Kinase Inhibitor 1A (CDKN1A) using HepaRG (AID 2283450). Particulars: mRNA level, 48 h; actives raise or lower the signal. The procedure, abridged: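 Expression quantified by Fluidigm qRT-PCR with ACTB, GAPDH and POLR2A normalization, fitted bidirectionally against 0.5% DMSO. Cells: HepaRG, plated 48 h then treated 48 h in serum-free induction medium, top concentration 100 uM with half-log dilutions.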

Read-out in test [7]: Cyclin D1 (CCND1), CCND1 (gene 595)
In words: LTEA_HepaRG_CCND1: Life Technologies and Expression Analysis (LTEA) Assay for Cyclin D1 (CCND1) using HepaRG (AID 2283451). Particulars: mRNA level, 48 h; actives raise or lower the signal. The gist of the method:
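Expression of CCND1 was quantified by qRT-PCR on Fluidigm arrays using ACTB, GAPDH and POLR2A as reference genes. HepaRG cultures, plated 48 h beforehand, were dosed for 48 h at up to 100 uM (half-log, 8 points) in 0.5% DMSO.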

Read-out in test [8]: catalase (CAT), CAT (gene 847)
As to the kind of experiment: LTEA_HepaRG_CAT: Life Technologies and Expression Analysis (LTEA) Assay for catalase (CAT) using HepaRG (AID 2283452). Conditions: mRNA level, 48 h; actives raise or lower the signal. The procedure, abridged: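 Differentiated HepaRG cells in serum-free induction medium were dosed 48 h in duplicate, eight half-log concentrations from 100 uM in 0.5% DMSO. Transcript measured by TaqMan qRT-PCR, normalised to ACTB/GAPDH/POLR2A, fitted bidirectionally against DMSO.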

Read-out in test [9]: flavin-containing dimethylaniline monooxygenases 3 (FMO3), FMO3 (gene 2328)
In words: LTEA_HepaRG_FMO3: Life Technologies and Expression Analysis (LTEA) Assay for flavin-containing dimethylaniline monooxygenases 3 (FMO3) using HepaRG (AID 2283453). Conditions: mRNA level, 48 h; actives raise or lower the signal. The procedure, abridged:
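Differentiated HepaRG cells in serum-free induction medium, exposed 48 h in duplicate to 8 half-log concentrations up to 100 uM in 0.5% DMSO. FMO3 mRNA by qRT-PCR, normalized to ACTB, GAPDH, POLR2A; bidirectional fit vs DMSO.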

Read-out in test [10]: Cytochrome P450 (CYP1A1), CYP1A1 (gene 1543)
In words: LTEA_HepaRG_CYP1A1: Life Technologies and Expression Analysis (LTEA) Assay for Cytochrome P450 (CYP1A1) using HepaRG (AID 2283454). Particulars: mRNA level, 48 h; actives raise or lower the signal. The procedure, abridged:
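CYP1A1 transcript levels measured by Fluidigm qRT-PCR against three housekeeping genes, 48 h after chemical dosing of human HepaRG cells (highest concentration 100 uM, half-log steps, 0.5% DMSO vehicle). Gain or loss of signal fitted relative to DMSO.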

Read-out in test [11]: CFLAR gene, CFLAR (gene 8837)
In words: LTEA_HepaRG_CFLAR: Life Technologies and Expression Analysis (LTEA) Assay for CFLAR gene using HepaRG (AID 2283455). Conditions: mRNA level, 48 h; actives raise or lower the signal. The procedure, abridged:
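HepaRG cells were plated for 48 h, switched to serum-free induction medium, then exposed in duplicate for 48 h to 8 concentrations (top 100 uM, half-log steps, 0.5% DMSO). CFLAR mRNA was measured by qRT-PCR, normalized to ACTB, GAPDH and POLR2A.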

Read-out in test [12]: Forkhead box O1 (FOXO1), FOXO1 (gene 2308)
In words: LTEA_HepaRG_FOXO1: Life Technologies and Expression Analysis (LTEA) Assay for Forkhead box O1 (FOXO1) using HepaRG (AID 2283456). Particulars: mRNA level, 48 h; actives raise or lower the signal. The procedure, abridged:
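Differentiated human HepaRG cells in serum-free induction medium were exposed in duplicate for 48 h to eight half-log concentrations (top 100 uM, 0.5% DMSO). FOXO1 mRNA was measured by TaqMan qRT-PCR, normalised to ACTB, GAPDH and POLR2A, and fitted bidirectionally against DMSO.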

Read-out in test [13]: growth arrest and DNA damage 45 (GADD45A), GADD45A (gene 1647)
As to the kind of experiment: LTEA_HepaRG_GADD45A: Life Technologies and Expression Analysis (LTEA) Assay for growth arrest and DNA damage 45 (GADD45A) using HepaRG (AID 2283458). Conditions: mRNA level, 48 h; actives raise or lower the signal. The procedure, abridged: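 Cells plated and cultured 48 h, switched to serum-free induction medium, then dosed for 48 h (100 uM top, half-log dilutions, 0.5% DMSO). RNA was isolated and transcript measured by Fluidigm qRT-PCR.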

Read-out in test [14]: Forkhead box O3 (FOXO3), FOXO3 (gene 2309)
As to the kind of experiment: LTEA_HepaRG_FOXO3: Life Technologies and Expression Analysis (LTEA) Assay for Forkhead box O3 (FOXO3) using HepaRG (AID 2283459). Particulars: mRNA level, 48 h; actives raise or lower the signal. The procedure, abridged: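 Differentiated human HepaRG cells in serum-free induction medium were exposed in duplicate for 48 h to eight half-log concentrations up to 100 uM in 0.5% DMSO. FOXO3 mRNA was quantified by qRT-PCR, normalized to ACTB, GAPDH and POLR2A, with bidirectional fitting versus DMSO.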

Read-out in test [15]: ABC Transporter (ABCB1), ABCB1 (gene 5243)
As to the kind of experiment: LTEA_HepaRG_ABCB1: Life Technologies and Expression Analysis (LTEA) Assay for ABC Transporter (ABCB1) using HepaRG (AID 2283460). Particulars: mRNA level, 48 h; actives raise or lower the signal. The procedure, abridged: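 Differentiated human HepaRG cells, plated 48 h then switched to serum-free induction medium, were exposed in duplicate to eight half-log concentrations up to 100 uM in 0.5% DMSO for 48 h. ABCB1 mRNA was measured by TaqMan qRT-PCR, normalized to ACTB/GAPDH/POLR2A.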

Read-out in test [16]: growth arrest and DNA damage 45 (GADD45B), GADD45B (gene 4616)
In words: LTEA_HepaRG_GADD45B: Life Technologies and Expression Analysis (LTEA) Assay for growth arrest and DNA damage 45 (GADD45B) using HepaRG (AID 2283461). Particulars: mRNA level, 48 h; actives raise or lower the signal. The gist of the method:
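Transcript level quantified by Fluidigm TaqMan qRT-PCR with three housekeeping genes for normalization, analyzed for up- or down-regulation against 0.5% DMSO. HepaRG cultures dosed 48 h at eight half-log concentrations up to 100 uM, duplicates.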

Read-out in test [17]: ABC Transporter (ABCC3), ABCC3 (gene 8714)
As to the kind of experiment: LTEA_HepaRG_ABCC3: Life Technologies and Expression Analysis (LTEA) Assay for ABC Transporter (ABCC3) using HepaRG (AID 2283462). Particulars: mRNA level, 48 h; actives raise or lower the signal. The gist of the method: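 Transcript level by TaqMan qRT-PCR, normalised to three housekeeping genes, fitted in both directions relative to vehicle. Chemicals tested in duplicate at eight half-log concentrations up to 100 uM for 48 h on HepaRG cells (0.5% DMSO).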

Read-out in test [18]: ABC Transporter (ABCC2), ABCC2 (gene 1244)
As to the kind of experiment: LTEA_HepaRG_ABCC2: Life Technologies and Expression Analysis (LTEA) Assay for ABC Transporter (ABCC2) using HepaRG (AID 2283464). Particulars: mRNA level, 48 h; actives raise or lower the signal. The gist of the method: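 Endpoint is ABCC2 transcript level from qRT-PCR, normalized to three housekeeping genes and fitted bidirectionally relative to DMSO. Human HepaRG cells received test chemical for 48 h at up to 100 uM (8 points, half-log steps, 0.5% DMSO), duplicate wells.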

Read-out in test [19]: ATP-citrate lyase (ACLY), ACLY (gene 47)
As to the kind of experiment: LTEA_HepaRG_ACLY: Life Technologies and Expression Analysis (LTEA) Assay for ATP-citrate lyase (ACLY) using HepaRG (AID 2283466). Particulars: mRNA level, 48 h; actives raise or lower the signal. The procedure, abridged: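 Differentiated human HepaRG cells in serum-free induction medium exposed 48 h, in duplicate, to eight half-log concentrations from 100 uM top in 0.5% DMSO; ACLY mRNA measured by qRT-PCR, normalized to ACTB, GAPDH, POLR2A, fitted bidirectionally versus DMSO.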

Read-out in test [20]: Fatty acid synthase (Homo sapiens) (UniProt P49327)
In words: LTEA_HepaRG_FASN: Life Technologies and Expression Analysis (LTEA) Assay for Fatty Acid Synthase (FASN) using HepaRG (AID 2283448). Particulars: mRNA level, 48 h; actives raise or lower the signal. The procedure, abridged: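 FASN expression changes, up or down relative to 0.5% DMSO, were measured by qRT-PCR in human HepaRG cells after 48 h treatment with chemicals at eight concentrations (half-log steps from 100 uM).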

SMILES strings stand for the structures. Calls of active or inactive are those of the source. How the source made its calls: active means hit-call score of the fitted dose curve at least 0.9, where 1 is the maximum; inactive means score below 0.9.

Sequence of Fatty acid synthase (Homo sapiens) (P49327 whole entry, looked up): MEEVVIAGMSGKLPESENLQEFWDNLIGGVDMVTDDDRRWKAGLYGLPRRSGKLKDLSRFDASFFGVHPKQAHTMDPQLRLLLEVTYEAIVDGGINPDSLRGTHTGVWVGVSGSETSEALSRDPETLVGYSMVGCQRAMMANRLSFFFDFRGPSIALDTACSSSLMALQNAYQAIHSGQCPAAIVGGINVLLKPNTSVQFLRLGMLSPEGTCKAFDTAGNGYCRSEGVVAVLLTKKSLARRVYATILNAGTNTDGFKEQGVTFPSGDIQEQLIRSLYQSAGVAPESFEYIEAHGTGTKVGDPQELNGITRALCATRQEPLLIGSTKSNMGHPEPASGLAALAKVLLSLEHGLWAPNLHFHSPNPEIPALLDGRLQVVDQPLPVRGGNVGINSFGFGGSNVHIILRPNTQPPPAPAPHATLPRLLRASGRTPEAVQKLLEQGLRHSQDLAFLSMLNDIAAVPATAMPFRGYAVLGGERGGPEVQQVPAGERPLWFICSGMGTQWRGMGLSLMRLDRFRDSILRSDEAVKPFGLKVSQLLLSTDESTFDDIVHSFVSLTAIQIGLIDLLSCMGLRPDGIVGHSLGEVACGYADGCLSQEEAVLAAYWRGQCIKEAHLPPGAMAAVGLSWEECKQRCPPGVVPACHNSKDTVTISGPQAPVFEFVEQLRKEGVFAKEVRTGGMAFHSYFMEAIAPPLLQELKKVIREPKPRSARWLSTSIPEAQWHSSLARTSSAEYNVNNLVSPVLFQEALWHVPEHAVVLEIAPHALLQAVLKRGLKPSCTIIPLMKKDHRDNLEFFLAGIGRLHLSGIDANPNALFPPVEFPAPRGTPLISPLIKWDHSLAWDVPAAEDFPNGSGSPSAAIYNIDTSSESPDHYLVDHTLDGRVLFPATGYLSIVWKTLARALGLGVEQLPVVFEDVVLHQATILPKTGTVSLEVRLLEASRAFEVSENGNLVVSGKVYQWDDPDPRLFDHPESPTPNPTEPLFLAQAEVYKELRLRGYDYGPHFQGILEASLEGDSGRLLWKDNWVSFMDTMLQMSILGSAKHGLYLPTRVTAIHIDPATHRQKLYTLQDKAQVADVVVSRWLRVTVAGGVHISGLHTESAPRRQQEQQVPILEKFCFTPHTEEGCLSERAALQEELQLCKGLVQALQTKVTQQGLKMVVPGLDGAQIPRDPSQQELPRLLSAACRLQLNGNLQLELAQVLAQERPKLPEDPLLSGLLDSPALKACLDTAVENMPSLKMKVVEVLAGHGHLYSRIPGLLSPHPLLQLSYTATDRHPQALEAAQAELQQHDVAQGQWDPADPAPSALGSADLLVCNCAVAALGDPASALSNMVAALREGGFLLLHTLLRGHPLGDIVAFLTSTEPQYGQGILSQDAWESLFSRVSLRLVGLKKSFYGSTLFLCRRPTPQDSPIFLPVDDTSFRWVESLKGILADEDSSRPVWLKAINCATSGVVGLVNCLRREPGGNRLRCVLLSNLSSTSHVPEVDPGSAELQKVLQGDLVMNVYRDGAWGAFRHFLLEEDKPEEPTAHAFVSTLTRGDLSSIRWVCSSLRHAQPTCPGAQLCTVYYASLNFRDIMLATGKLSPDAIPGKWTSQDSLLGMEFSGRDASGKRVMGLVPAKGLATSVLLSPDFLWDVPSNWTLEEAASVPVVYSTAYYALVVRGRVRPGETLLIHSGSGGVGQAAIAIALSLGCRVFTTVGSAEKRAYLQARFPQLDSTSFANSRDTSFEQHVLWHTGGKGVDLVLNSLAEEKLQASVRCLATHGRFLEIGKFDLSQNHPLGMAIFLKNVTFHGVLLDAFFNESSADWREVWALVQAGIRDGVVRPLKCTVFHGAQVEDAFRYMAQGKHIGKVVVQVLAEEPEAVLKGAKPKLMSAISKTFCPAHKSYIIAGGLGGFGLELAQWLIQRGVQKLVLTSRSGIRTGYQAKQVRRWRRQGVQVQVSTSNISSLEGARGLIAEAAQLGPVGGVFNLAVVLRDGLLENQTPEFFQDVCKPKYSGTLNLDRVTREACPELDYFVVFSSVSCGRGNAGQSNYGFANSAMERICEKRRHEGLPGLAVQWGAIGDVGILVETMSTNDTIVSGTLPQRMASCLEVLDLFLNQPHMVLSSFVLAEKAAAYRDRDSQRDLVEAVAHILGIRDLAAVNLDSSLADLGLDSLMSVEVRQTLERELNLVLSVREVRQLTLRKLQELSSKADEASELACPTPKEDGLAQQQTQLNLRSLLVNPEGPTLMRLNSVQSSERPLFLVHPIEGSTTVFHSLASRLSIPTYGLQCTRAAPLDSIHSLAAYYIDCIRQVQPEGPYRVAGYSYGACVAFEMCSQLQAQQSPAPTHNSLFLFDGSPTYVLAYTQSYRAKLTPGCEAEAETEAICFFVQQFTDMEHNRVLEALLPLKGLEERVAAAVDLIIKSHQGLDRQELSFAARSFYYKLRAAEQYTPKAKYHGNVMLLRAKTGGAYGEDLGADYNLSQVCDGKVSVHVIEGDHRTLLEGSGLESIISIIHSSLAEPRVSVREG

In general, AC50 refers to the concentration at which the activity in the assay is half-maximal. Turning to `COc1cc([N+](=O)[O-])ccc1N`, the compound was classed as inactive in [1] and in test [3]. Besides, in test [2], the concentration at half-maximal activity (AC50) was 24.2 µM (active).
For the compound `O=C(NCc1ncc(C(F)(F)F)cc1Cl)c1c(Cl)cccc1Cl`, the compound was classed as inactive in [1] and in [3]. In addition, the AC50 in test [2] is 7.48 µM (active).
Consider `N=C(N)c1ccc(OCCCCCOc2ccc(C(=N)N)cc2)cc1`, for which the AC50 in test [4] was 4.23 µM (active); in test [6] it was 10.1 µM (active); in test [8], 6.7 µM (active); in test [9], 6.68 µM (active); in test [11] it was 30.5 µM (active); in [12], 43.8 µM (active). Moreover, the concentration at half-maximal activity (AC50) was 4.21 µM (active) in test [13]; 4.87 µM (active) in [15]; 7.1 µM (active) in test [16]; 3.46 µM (active) in test [17]; 25.6 µM (active) in test [18]; 35.9 µM (active) in test [19]. Moreover, the outcome in test [5], in test [7], in [10] and in [14] was inactive.
Take `Cc1[nH]nc2c1N=C(c1ccccc1Cl)c1cc([N+](=O)[O-])ccc1N2`: the concentration at half-maximal activity (AC50) in [4] is 4.11 µM (active); in test [20] it was 7.35 µM (active); in test [7], 1.22 µM (active); in test [8], 16.1 µM (active); in test [9], 9.1 µM (active); in test [10] it was 81.8 µM (active). Besides, the AC50 in [11] is 12.9 µM (active); in [12], 5.4 µM (active); in [13], 88.8 µM (active); in test [14], 12.6 µM (active); in [15] it was 0.742 µM (active); in test [16], 4.57 µM (active). Besides, the AC50 in test [17] was 3.26 µM (active); in test [18], 31.9 µM (active). The compound was called inactive in [5], in test [6] and in test [19].
